# PubChem BioAssay (NCATS)
# Records with an inconclusive call do not appear. Where a call stands in place of a potency, no number is given. The source made the active and inactive calls. Unless noted, calls follow the shape of the dose curve; as a rule, active = well fitted curve in the direction sought with a large enough effect; inconclusive = small, poorly fitted or top-dose-only effect, or another doubt; inactive = no such curve, though single readings can be large; an effect the other way counts as inactive or inconclusive.
# Target: Cellular tumor antigen p53 (Homo sapiens) (UniProt P04637)
# Sequence (P04637 whole entry, looked up): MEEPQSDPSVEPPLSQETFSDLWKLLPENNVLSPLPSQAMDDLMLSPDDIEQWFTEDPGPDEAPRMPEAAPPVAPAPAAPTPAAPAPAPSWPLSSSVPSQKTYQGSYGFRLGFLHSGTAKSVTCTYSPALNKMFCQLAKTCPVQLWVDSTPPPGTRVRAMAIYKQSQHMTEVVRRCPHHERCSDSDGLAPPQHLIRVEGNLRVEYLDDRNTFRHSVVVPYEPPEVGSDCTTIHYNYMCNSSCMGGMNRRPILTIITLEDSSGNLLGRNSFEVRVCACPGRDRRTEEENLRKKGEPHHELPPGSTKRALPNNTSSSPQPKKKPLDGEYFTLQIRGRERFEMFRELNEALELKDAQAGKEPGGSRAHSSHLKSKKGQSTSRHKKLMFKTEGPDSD
# Test: Primary qHTS for small molecule compounds that upregulate eGFP-tagged delta133p53alpha (in C-terminal) cells. (AID 2060324); also: potency is read from the fitted curve at half-maximal effect
# Conditions: NCI-H358 delta133p53alpha-eGFP (C-terminal tag), GFP fluorescence imaging, 24 h; series mostly up to 57.5 µM
# Procedure, shortened: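 Read-out: gated-cell GFP peak intensity (laser scanning cytometer), plate-normalized with DMSO as 0% activity, after 24 h compound exposure at 37C. Cells were C-terminal eGFP-tagged delta133p53alpha NCI-H358, doxycycline-induced (100 ng/ml, 24 h) before plating.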
row,Compound,Potency
1,Cn1ccc2cc3c(cc21)CCN3C(=O)Nc1cccnc1,inactive
2,O=C1Nc2ccc(I)cc2/C1=C/c1cc(Br)c(O)c(Br)c1,19 µM (active)
3,COc1ccccc1OCC(O)CN1CCN(CC(=O)Nc2c(C)cccc2C)CC1 (stereo not drawn),inactive
4,C[C@H](Cc1ccc(O)c(O)c1)[C@@H](C)Cc1ccc(O)c(O)c1,inactive
5,CCN(CC)C(C)CN1c2ccccc2Sc2ccccc21 (stereo not drawn),inactive
6,Cc1cccc(C)c1OCC(N)C(C)C (stereo not drawn),inactive
7,Cc1c(OCC(F)(F)F)ccnc1CS(=O)c1nc2ccccc2[nH]1 (stereo not drawn),inactive
8,COc1ccc(/C=C/C(=O)Nc2ccccc2C(=O)O)cc1OC,inactive

# Target: Aldehyde dehydrogenase, mitochondrial (Homo sapiens) (UniProt P05091)
# Test: qHTS for Inhibitors of the Aldehyde Dehydrogenase Family (ALDH2) Validation screens (AID 2061302; active = well fitted inhibition curve with a large enough effect; title and protocol of this record describe different tests; also: potency is read from the fitted curve at half-maximal effect)
# Conditions: ALDH inhibition qHTS; series mostly up to 42.6 µM
row,Compound,Potency
1,O=c1cc(N2CCOCC2)oc2c(-c3ccccc3)cccc12,inactive
2,COc1ccccc1N1CCN(CC(O)COc2cccc3ccccc23)CC1 (stereo not drawn),inactive
3,Cc1oncc1C(=O)Nc1ccc(C(F)(F)F)cc1,inactive
4,Cn1ccc2cc3c(cc21)CCN3C(=O)Nc1cccnc1,inactive
5,O=C1Nc2ccc(I)cc2/C1=C/c1cc(Br)c(O)c(Br)c1,inactive
6,COc1ccccc1OCC(O)CN1CCN(CC(=O)Nc2c(C)cccc2C)CC1 (stereo not drawn),inactive
7,C[C@H](Cc1ccc(O)c(O)c1)[C@@H](C)Cc1ccc(O)c(O)c1,15.8 µM (active)
8,Cc1c(OCC(F)(F)F)ccnc1CS(=O)c1nc2ccccc2[nH]1 (stereo not drawn),inactive

# Target: Aldehyde dehydrogenase, mitochondrial (Homo sapiens) (UniProt P05091)
# Test: qHTS for Inhibitors of the Aldehyde Dehydrogenase Family (ALDH2) Confirmatory screens (AID 2061303; active = well fitted inhibition curve with a large enough effect; title and protocol of this record describe different tests; also: nearly all actives have a fitted effect of over 45% in size)
# Conditions: ALDH inhibition qHTS; series mostly up to 45.4 µM
row,Compound,Potency
1,Cc1nc(N=Nc2cc(S(=O)(=O)O)c3cc([N+](=O)[O-])cc(S(=O)(=O)O)c3c2)c(COP(=O)(O)O)c(C=O)c1O,inactive
2,COc1ccccc1N1CCN(CCN2C(=O)CC3(CCCC3)CC2=O)CC1,inactive
3,CCCCC#Cc1nc(NC)c2ncn([C@@H]3O[C@H](CO)[C@@H](O)[C@H]3O)c2n1,inactive
4,O=C(c1cc(O)c(O)c([N+](=O)[O-])c1)c1ccccc1F,inactive
5,COc1cc(/C=C(\C#N)C(=O)Nc2nnc(C(F)(F)F)s2)ccc1OCc1ccc(C(F)(F)F)cc1C(F)(F)F,inactive
6,Cn1c(=O)c2[nH]c(-c3ccc(S(=O)(=O)O)cc3)nc2n(C)c1=O,inactive
7,CN(C)C/C=C(/c1ccc(Br)cc1)c1cccnc1,inactive
8,Cc1cccc(C)c1OCC(N)C(C)C (stereo not drawn),inactive

# System: not listed separately
# Test: qHTS for Inhibitors of the Aldehyde Dehydrogenase Family (ALDH1A2, ALDH1A3, ALDH2, ALDH3A1) (AID 2061307); also: nearly all actives have a fitted effect of over 50% in size; as to potency: test system not described further here; potency is read from the fitted curve at half-maximal effect
# Conditions: ALDH inhibition qHTS; series mostly up to 50.3 µM
row,Compound,Potency
1,Cc1nc(N=Nc2cc(S(=O)(=O)O)c3cc([N+](=O)[O-])cc(S(=O)(=O)O)c3c2)c(COP(=O)(O)O)c(C=O)c1O,inactive
2,COc1ccccc1N1CCN(CCN2C(=O)CC3(CCCC3)CC2=O)CC1,inactive
3,CCCCC#Cc1nc(NC)c2ncn([C@@H]3O[C@H](CO)[C@@H](O)[C@H]3O)c2n1,inactive
4,COc1cc(/C=C(\C#N)C(=O)Nc2nnc(C(F)(F)F)s2)ccc1OCc1ccc(C(F)(F)F)cc1C(F)(F)F,inactive
5,Clc1ccc2c(N3CCN(CCCN4CCN(c5ccnc6cc(Cl)ccc56)CC4)CC3)ccnc2c1,inactive
6,Cn1c(=O)c2[nH]c(-c3ccc(S(=O)(=O)O)cc3)nc2n(C)c1=O,inactive
7,Cn1ncc(S(=O)(=O)Cc2ccccc2)c(Br)c1=O,inactive
8,C=Cc1c(C)c2cc3[nH]c(cc4nc(cc5nc(cc1[nH]2)C(C)=C5CCC(=O)O)C(CCC(=O)O)=C4C)c(C)c3C=C,10.1 µM (active)
9,Cc1cccc(C)c1OCC(N)C(C)C (stereo not drawn),inactive
